Results published in PubChem BioAssay AID1671202 (University of Kansas High Throughput Screening Laboratory, 2021).
Values joined by “and” are separate entries in the source; they are usually repeats but may differ in a detail not shown here. Equal entries are not always repeated. Hit rate of the full screen: of about 190,000 compounds, about 6,900 (3.6%) were called active. The full list was thinned out, with actives kept by preference. Unmarked numbers belong to inactive results. Rule as the data show it: active = inhibition above about 50%; inactive = the rest.

Molecular target: Huntingtin (Homo sapiens) (UniProt P42858)
Sequence (P42858 whole entry, looked up, stated change not applied): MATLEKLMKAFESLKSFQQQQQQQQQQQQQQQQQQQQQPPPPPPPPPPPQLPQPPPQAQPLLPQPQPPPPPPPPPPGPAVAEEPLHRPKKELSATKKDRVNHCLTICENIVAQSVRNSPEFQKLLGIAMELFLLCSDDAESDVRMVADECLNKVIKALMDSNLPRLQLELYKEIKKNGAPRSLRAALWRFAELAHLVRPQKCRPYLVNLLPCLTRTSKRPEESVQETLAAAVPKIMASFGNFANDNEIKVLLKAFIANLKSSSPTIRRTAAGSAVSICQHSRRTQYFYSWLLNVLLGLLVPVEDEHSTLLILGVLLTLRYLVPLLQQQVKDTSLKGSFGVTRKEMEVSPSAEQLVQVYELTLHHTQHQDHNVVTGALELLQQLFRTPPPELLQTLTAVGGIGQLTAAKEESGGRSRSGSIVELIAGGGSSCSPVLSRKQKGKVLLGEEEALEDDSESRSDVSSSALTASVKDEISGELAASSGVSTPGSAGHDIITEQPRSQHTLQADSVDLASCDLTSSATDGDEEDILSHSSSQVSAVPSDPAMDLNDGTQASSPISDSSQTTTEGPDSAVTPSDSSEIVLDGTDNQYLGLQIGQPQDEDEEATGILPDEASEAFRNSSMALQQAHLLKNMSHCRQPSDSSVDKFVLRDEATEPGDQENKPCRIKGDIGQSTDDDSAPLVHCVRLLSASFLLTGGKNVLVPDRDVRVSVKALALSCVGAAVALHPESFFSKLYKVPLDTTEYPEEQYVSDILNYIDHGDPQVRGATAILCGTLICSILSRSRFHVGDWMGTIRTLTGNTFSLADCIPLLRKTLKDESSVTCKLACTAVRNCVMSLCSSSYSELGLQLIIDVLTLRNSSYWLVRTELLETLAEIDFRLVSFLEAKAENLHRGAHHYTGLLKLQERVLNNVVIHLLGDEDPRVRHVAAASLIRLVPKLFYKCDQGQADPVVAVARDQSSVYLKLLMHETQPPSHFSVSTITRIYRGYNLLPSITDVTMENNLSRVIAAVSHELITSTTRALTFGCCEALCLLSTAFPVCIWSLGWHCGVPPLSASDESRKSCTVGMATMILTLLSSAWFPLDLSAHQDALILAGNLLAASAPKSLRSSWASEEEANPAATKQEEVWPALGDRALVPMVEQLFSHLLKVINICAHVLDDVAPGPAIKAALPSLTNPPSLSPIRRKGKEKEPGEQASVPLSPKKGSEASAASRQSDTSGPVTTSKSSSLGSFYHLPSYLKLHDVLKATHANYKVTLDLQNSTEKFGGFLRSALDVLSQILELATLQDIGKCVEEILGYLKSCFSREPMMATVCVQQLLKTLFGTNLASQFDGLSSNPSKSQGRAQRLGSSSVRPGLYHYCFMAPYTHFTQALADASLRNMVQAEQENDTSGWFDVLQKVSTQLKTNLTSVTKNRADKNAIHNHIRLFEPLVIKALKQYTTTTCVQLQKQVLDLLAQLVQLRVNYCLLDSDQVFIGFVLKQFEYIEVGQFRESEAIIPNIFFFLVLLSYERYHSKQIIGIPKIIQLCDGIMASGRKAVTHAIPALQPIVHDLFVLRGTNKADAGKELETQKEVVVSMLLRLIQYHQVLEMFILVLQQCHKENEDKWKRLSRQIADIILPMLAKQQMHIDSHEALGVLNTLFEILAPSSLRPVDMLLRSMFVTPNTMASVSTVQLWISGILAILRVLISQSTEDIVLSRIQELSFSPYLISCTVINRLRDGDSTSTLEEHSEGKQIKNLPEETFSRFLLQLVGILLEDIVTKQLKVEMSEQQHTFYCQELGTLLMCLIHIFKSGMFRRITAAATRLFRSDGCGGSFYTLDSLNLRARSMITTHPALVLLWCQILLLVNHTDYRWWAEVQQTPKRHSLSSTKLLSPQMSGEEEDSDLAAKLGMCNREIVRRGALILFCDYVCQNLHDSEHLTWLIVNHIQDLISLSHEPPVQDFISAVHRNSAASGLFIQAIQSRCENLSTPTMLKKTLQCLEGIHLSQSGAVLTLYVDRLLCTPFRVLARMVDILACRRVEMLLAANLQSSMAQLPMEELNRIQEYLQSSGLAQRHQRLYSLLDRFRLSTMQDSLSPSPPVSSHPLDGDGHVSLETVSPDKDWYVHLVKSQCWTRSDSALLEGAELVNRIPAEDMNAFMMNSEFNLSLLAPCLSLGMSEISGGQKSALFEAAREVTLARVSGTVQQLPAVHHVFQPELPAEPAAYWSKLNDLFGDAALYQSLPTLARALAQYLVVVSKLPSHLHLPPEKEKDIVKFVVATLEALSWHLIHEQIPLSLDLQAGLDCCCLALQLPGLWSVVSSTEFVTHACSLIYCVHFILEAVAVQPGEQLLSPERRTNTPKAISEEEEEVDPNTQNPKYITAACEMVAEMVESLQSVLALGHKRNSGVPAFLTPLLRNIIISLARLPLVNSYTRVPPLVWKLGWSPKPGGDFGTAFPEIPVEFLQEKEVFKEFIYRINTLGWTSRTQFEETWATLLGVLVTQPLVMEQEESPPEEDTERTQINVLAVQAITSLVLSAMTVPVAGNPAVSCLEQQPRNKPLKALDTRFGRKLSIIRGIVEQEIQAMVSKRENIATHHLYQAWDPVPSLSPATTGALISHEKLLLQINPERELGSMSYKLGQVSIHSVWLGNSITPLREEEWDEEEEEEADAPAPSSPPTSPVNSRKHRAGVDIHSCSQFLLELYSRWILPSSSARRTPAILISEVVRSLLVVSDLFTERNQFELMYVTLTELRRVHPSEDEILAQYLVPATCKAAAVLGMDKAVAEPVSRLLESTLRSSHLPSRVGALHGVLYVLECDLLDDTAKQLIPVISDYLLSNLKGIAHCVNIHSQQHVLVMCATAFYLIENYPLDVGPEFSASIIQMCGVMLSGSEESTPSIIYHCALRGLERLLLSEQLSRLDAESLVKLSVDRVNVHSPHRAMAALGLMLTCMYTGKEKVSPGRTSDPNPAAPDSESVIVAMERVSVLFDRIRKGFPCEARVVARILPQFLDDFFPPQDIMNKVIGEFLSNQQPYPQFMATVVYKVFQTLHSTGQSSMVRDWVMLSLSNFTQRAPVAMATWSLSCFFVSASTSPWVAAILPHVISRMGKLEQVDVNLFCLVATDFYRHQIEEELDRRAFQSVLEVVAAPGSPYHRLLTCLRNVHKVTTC
Test: mutant huntingtin-calmodulin interaction inhibitors – biochemical, AlphaScreen, primary screen (AID 1671202);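 also: 0% = both proteins with DMSO and 100% = one protein alone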
Details: AlphaScreen His-mHTT/GST-CaM binding, luminescence; at 15 µM, stronger effect = higher value

| Structure (SMILES) | inhibition |
| --- | --- |
| Cc1ccc(C(NC(=O)Cc2ccccc2)c2ccc3cccnc3c2O)cc1 (centres undefined) | 100% (active) |
| CCOc1ccc(NS(=O)(=O)c2ccc(Cl)cc2)cc1 | -13% |
| CCCCS(=O)(=O)N1CC=C(c2cn(CC)c3ncccc23)CC1 | 8.9% |
| O=C(Cc1ccccc1)NC(c1ccc(Cl)cc1)c1ccc2cccnc2c1O (centres undefined) | 99% (active) |
| N#CC1=C(N)Oc2c(c(=O)[nH]c3ccccc23)C1c1cccs1 (centres undefined) | 8% |
| CC(C)C(=O)Nc1c2c(nn1-c1ccc(Cl)cc1)CSC2 | -5% |
| O=C1C2C3C=CC(C4CC34)C2C(=O)N1CC1CCCO1 (centres undefined) | 0.3% |
| CCCN1CCN(c2ncnc3c2nc2n3CCCC2)CC1 | -1.5% |
| Clc1ccc(C2=CC(c3ccccc3)n3ncnc3N2)cc1 (centres undefined) | 1% and -2.22% |
| CCCn1c(=O)c2sc(N3CCCC3)nc2n(CC(=O)Nc2cc(F)cc(F)c2)c1=O | -10.6% |
| CCOc1cc(CNC(=O)C2CCN(c3nnc4ccccn34)CC2)ccc1OC | 2.75% |
| CCOc1ccc(S(=O)(=O)N=C2C=C(Nc3ccc(C)cc3)C(=O)c3ccccc32)cc1 | 93% (active) |
| CC(C)CCNC(=O)C1(C)CCC(=O)N1Cc1ccc(OC(C)C)cc1 (centres undefined) | 0.89% |
| O=C1CC(c2cccs2)CC2=C1C(c1cccc(Cl)c1)Nc1ccccc1N2 (centres undefined) | 26% |
| COc1ccc(CNc2ccc3c(c2)CCC3)cc1OC | 62.8% (active) |
| COc1cc(OC)cc(C(=O)Nc2nc(C)c(C)s2)c1 | 9.5% |
| COc1cc(N)ccc1NS(=O)(=O)c1ccc(C)cc1 | 10.8% |
| Cc1cccc(N2CCN(C(=O)CCC3CCCN(C(=O)Nc4ccccc4)C3)CC2)c1C (centres undefined) | 47% |
| N#C/C(=C\c1cccs1)c1nc(-c2ccc3c(c2)OCO3)cs1 | -4.4% |
| O=C(O)c1ccc(Nc2nc(-c3cccs3)cs2)cc1 | 46.2% |
| Clc1ccc(-n2ncc3c(N4CCC5(CC4)OCCO5)ncnc32)cc1 | 7% |
| Cc1nnc2cc(N3CCN(Cc4ccc(C(C)C)cc4)CC3)cnn12 | 63.7% (active) |
| O=C(NCc1ccc(Cl)cc1)c1ccc2ncnc(N3CCOCC3)c2c1 | -1.3% |
| Fc1cnc(N2CCOCC2)nc1NCc1ccccc1 | 0.7% |

| Structure (SMILES) | inhibition |
| --- | --- |
| NS(=O)(=O)c1ccc(C(=O)NCCOc2ccc(-c3ccccn3)nn2)cc1 | 100% (active) |
| COc1ccc(N2C(=O)CC(Nc3ccc(OC(F)(F)F)cc3)C2=O)cc1 (centres undefined) | -4% |
| CCCNC(=O)c1cn(-c2ccc(C)cc2)nn1 | -7.1% |
| CN(C)C(=O)c1cc2c(s1)CCC(C(=O)Nc1ccc(F)cc1F)C2 (centres undefined) | 3.95% |
| O=C1CC(c2ccccc2Cl)=Nc2ccccc2N1 | 5% |
| CCN(CC)c1ncc2c(n1)CCC(C(=O)N(C)c1ccc(C)c(C)c1)C2 (centres undefined) | 25.8% |
| Cc1ccc2c(c1)-c1c(ssc1=Nc1ccc(Cl)cc1Cl)C(C)(C)N2 | 73.7% (active) |
| Cc1cccc(C2C3=C(CCCC3=O)N=C3c4ccccc4C(=O)C32)c1 (centres undefined) | 8% |
| Cc1ccccc1NC(NC(=O)c1cccc([N+](=O)[O-])c1)C(Cl)(Cl)Cl (centres undefined) | 48% |
| COc1cccc(C2CC(c3cccc(Cl)c3)n3nc(N)nc3N2)c1 (centres undefined) | 30.3% |
| Cc1ccc(C(O)=C2C(=O)C(=O)N(c3ncccn3)C2c2cccc(Br)c2)cc1 (centres undefined) | 51.6% (active) |
| Cc1ccc(SCC(=O)N2CCN(C)CC2)cc1 | 0.5% |
| Cc1cc(C)cc(N2C(=O)C(N3C(=O)c4ccccc4C3=O)C2c2ccc(F)cc2)c1 (centres undefined) | 3% |
| Cc1ccc(N2CC(c3nnc(NC(=O)CCc4ccccc4)o3)CC2=O)cc1 (centres undefined) | 0.32% |
| Cc1ccc(CNC(=O)N2CCCC(C)(C(=O)NCc3ccccc3)C2)cc1 (centres undefined) | 0.08% |
| COc1cccc(C(=O)NC(c2cccc([N+](=O)[O-])c2)c2cc(Cl)c3cccnc3c2O)c1 (centres undefined) | 19% |
| COC(=O)c1ccc(CN2CCCC2c2cc(C)on2)cc1 (centres undefined) | 1.57% |
| COc1ccc(C(=O)N2CCOC(COc3ccc(C)cc3)C2)cc1 (centres undefined) | 4.7% |
| COc1cc(CN2CCN(C/C=C/c3ccccc3)CC2)cc(Br)c1O | 55.5% (active) |
| N#Cc1ccc(CSc2ncccn2)cc1 | -1.95% |
| CC(C)C(=O)Oc1ccc2c(c1)OC(=Cc1ccco1)C2=O | 42.1% |
| Clc1ccc(Cl)c(-c2ccc(CNC3CC3)o2)c1 | -25.6% |
| COc1ccc(/C=C/C(=O)Nc2c3c(nn2-c2ccccc2C)CSC3)cc1OC | 29% |
| Cc1ccc(CNC(=O)CCC(=O)N2CCCn3nc(C)cc32)cc1 | 1.63% |

| Structure (SMILES) | inhibition |
| --- | --- |
| O=C(c1cccc(OCC2CCCN(C(=O)c3ccccc3F)C2)c1)N1CCCCC1 (centres undefined) | -4.06% |
| COc1ccc(NC(=O)CN2C(=O)C(c3ccccc3)=NC23CCCCCC3)cc1OC | -0.13% |
| O=C1CC[C@@H]2CC3(C[C@@H]4CCN1[C@H]24)Nc1cc([N+](=O)[O-])ccc1NC3=NC1CCCCC1 (some centres undefined) | 57.5% (active) |
| COc1cc(C=O)cc(Br)c1OCc1ccccn1 | -0.1% |
| COCCc1noc(COC2CCCN(C(=O)c3ccccn3)C2)n1 (centres undefined) | -8.61% |
| COc1ccccc1NC(=O)Cn1nnc(-c2ccccc2F)n1 | -2.8% |
| COCCNC(=O)Nc1nc(-c2ccccn2)cs1 | 95.6% (active) |
| CC1CC(C)CN(CC(O)COc2ccc(C34CC5CC(CC(C5)C3)C4)cc2)C1 (centres undefined) | 65.1% (active) |
| Cc1ccc(C(=O)N2CCN(c3nc(CN4CCCCC4)cs3)CC2)cc1F | 2% |
| O=C1C(c2ccc(F)cc2)N(C2CCCC2)C(=O)CN1C1CCCCCC1 (centres undefined) | -6% |
| Cc1ccc(NC(=O)CC2COc3ccc(Cl)cc3NC2=O)cc1Cl (centres undefined) | 92.5% (active) |
| O=[N+]([O-])c1ccc2c(c1)C1C=CCC1C(c1cccc(Br)c1)N2 (centres undefined) | 72% (active) |
| COc1ccc(OC)c2[nH]c(=O)c(CCNC(=O)c3ccc(C)c(C)c3)cc12 | 28% |
| COc1cccc(CC(=O)N2CCCC2c2cc(C)on2)c1 (centres undefined) | -5.74% |
| O=C(CSc1ncn[nH]1)c1ccc(O)c(O)c1 | -5.2% and -1% |
| COc1cccc(C=C2Oc3c(ccc(O)c3CN3CCN(C)CC3)C2=O)c1 | 18.1% |
| CC1C(=O)N(Cc2cn(CC3CCCCC3)nn2)CCS(=O)(=O)N1Cc1ccc(-c2cccc(N(C)C)c2)cc1 (centres undefined) | 65.9% (active) |
| CCOC(=O)N1CCC2(CC1)N=C(c1ccccc1O)CC(c1ccc(F)c(Cl)c1)N2 (centres undefined) | 51.8% (active) |
| COc1ccccc1OCCNC(=O)CSc1ccc(C(F)(F)F)cc1[N+](=O)[O-] | 2% |
| O=C(Cc1csc(NC(=O)C2CCCC2)n1)Nc1ccc2c(c1)Cc1ccccc1-2 | -7.6% |
| COc1cccc(CC(=O)N2CCCC2c2cccc(F)c2)c1 (centres undefined) | 15% |
| COc1ccc(-c2nc(SCC(=O)Nc3ccc(OC(F)(F)F)cc3)[nH]c(=O)c2C#N)cc1 | 14% |
| Clc1ccc(C2C=C(c3cccc(Br)c3)Nc3nnnn32)c(Cl)c1 (centres undefined) | -5% |
| COc1ccc(C2=NOC(C(=O)N3CCC4(CC3)OCCO4)C2)cc1OC (centres undefined) | -8.22% |

| Structure (SMILES) | inhibition |
| --- | --- |
| CCNc1cc(NCCNC(=O)c2cccc(F)c2)nc(C)n1 | -7.5% |
| CCc1ccc(S(=O)(=O)N=C2C=C(Nc3ccc(OC)cc3)C(=O)c3ccccc32)cc1 | 91% (active) |
| COc1ccccc1CCC(=O)N1CCCn2nc(-c3cccc(C)c3)cc2C1 | 68.3% (active) |
| O=C(Nc1cccn2cnnc12)c1ccccn1 | 62% (active) |
| CCOc1ccc2nc(C(=O)Nc3ccc(Br)cc3)sc2c1 | -2% |
| Cn1c(/C=C/c2ccc(Cl)cc2)nc2ccccc21 | -18.9% |
| COc1cc(C(=O)N2CCC(CC(=O)NCc3ccccn3)CC2)cc(OC)c1OC | 19.9% |
| COc1ccc(NC(=O)N2CCCC2c2nc(-c3ccccc3C)no2)cc1 (centres undefined) | 7.96% |
| COc1ccc(C(=O)Nc2cc(-c3ccccn3)no2)cc1 | -10.4% |
| NS(=O)(=O)c1ccc(Nc2nc(-c3ccccc3)cs2)cc1 | 21% |
| CCSc1nc2ccccc2c(=O)n1C | -11.7% |
| CCOC(=O)NCCS(=O)(=O)N1CCN(c2ccc(OC)cc2)CC1 | 1.1% |
| Cc1cc(OCC(=O)Nc2c(C)cccc2C)ccc1Cl | -6.2% |
| CC(C)CC(=O)N1CCc2ccccc2C1 | -9.1% |
| Cc1ccc2c(c1)NC1(CCN(C(=O)c3ccccc3)CC1)c1cccn1-2 | 84.3% (active) |
| COc1cc([N+](=O)[O-])ccc1N=Cc1c(C)[nH]n(-c2ccccc2C)c1=O | 57% (active) |
| CCOc1ccc(-n2c(SCC(=O)NC3CCCCC3)nc3n[nH]c(C)c3c2=N)cc1 | 10% |
| Cc1csc(-c2ccc(CNC(=O)c3ccnn3C)cc2)n1 | -3.6% |
| O=C(NC1CC2CC1N(C(=O)NCCc1ccccc1)C2)c1cccnc1 (centres undefined) | 0.1% |
| CCc1ccccc1NC(=O)c1cc2n(n1)CCCN(Cc1ccc(F)cc1)C2=O | -3.32% |
| Cc1nc(-c2cccs2)c(CCC(=O)Nc2cccc3cccnc23)s1 | 8.1% |
| COc1ccc(OC)c(-c2cc(C(=O)Nc3nc4c(s3)CCCC4)n(C)n2)c1 | 16.3% |
